Rows were chosen to be rich in hits. Some 8.1% of all compounds tested hit in one or more screens of this group.
KB-V1 MDR tox – kills drug-selected multidrug resistant KB-V1 cells; AID 1347076; Potency, µM (titrated, usually from 46.1 µM), most hits filed as cytotoxic; 400,000 compounds, 3.4% hits; KB-V1 MDR cells viability, CellTiter-Glo, 72 h; note: % is set by controls: 0 for no effect and ±100 for the full control effect; nearly all actives have a fitted effect of over 60% in size
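Cytotoxicity via CellTiter-Glo luminescence after 72 h compound exposure at 37 degrees C. Cells: drug-selected KB-V1 line, DMEM phenol-red free plus 10% FBS. Compounds tested at multiple concentrations; normalized data fitted to concentration-effect curves.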
MCF10A rereplic – DNA re-replication induction in MCF 10a cells; 350,000 compounds, 2.9% hits; Potency, µM (titrated, usually from 46.1 µM), without a hit: at the highest dose activity, positive = re-replication, actives largely listed as activators; MCF 10A DNA re-replication, Hoechst nuclear intensity, 48 h; AID 624296; note: % of control where 0% means no effect; nearly all actives have a fitted effect of over 50% in size
KB-3-1 tox – KB-3-1 parental cell cytotoxicity | KB-3-1 viability, CellTiter-Glo ATP luminescence, 72 h | 400,000 compounds, 1.4% hits | Potency, µM (top dose mostly 46.1 µM), hits mostly cytotoxic; note: % is set by controls: 0 for no effect and ±100 for the full control effect; nearly all actives have a fitted effect of over 60% in size
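72 h, 37 °C compound treatment of KB-3-1 parental cells; CellTiter-Glo added, 10 min, luminescence read. Data corrected against DMSO-only plates and normalized before curve fitting.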
ELG1 repair inh – ELG1-dependent DNA repair inhibition; Potency, µM (top dose mostly 46.1 µM), for inactives: top-dose activity change, negative = inhibition, most hits filed as inhibitors; HEK293T ELG1-luciferase reporter, luminescence, 16 h; DNA damage induced by 5-fluorouridine; 330,000 compounds, 2.3% hits; AID 504467; note: % is set by controls: 0 for no effect and ±100 for the full control effect; nearly all actives have a fitted effect of over 55% in size
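Quantitative HTS, concentration-response format. 2,000 cells/well co-treated with 5-fluorouridine and compound, 16 hr in 5% CO2 at 37 °C; ONE-Glo luminescence read after 30 min.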
SW480 rerep – inducers of DNA re-replication in SW480 colon cancer cells; SW480 DNA re-replication, Hoechst DNA content imaging, 48 h; Potency, µM (highest dose often 46.1 µM), for inactives: at the highest dose re-replication activation, hits mostly activators; 340,000 compounds, 1.8% hits; AID 624297; note: % of control where 0% means no effect; nearly all actives have a fitted effect of over 55% in size
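Cells (250 per well) received 23 nL compound or DMSO by pin tool and were kept 48 hr at 37 C, 5% CO2. Nuclei were then stained with Hoechst for 40 min and scanned for DNA content.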
Active calls of the source: *; i = inactive; u = inconclusive; x = no result shown; ! = not confirmed by another sample. Calls come from the whole dose curve; as a rule, active = well fitted curve in the direction sought with a large enough effect; inconclusive = small, poorly fitted or top-dose-only effect, or another doubt; inactive = no such curve, though single readings can be large; an effect the other way counts as inactive or inconclusive. Potency is the fitted concentration of half-maximal effect.

SMILES	KB-V1 MDR tox	MCF10A rereplic	KB-3-1 tox	ELG1 repair inh	SW480 rerep
O=C(CN(Cc1ccccc1)C1=NCCS1)c1ccccc1	18µM*	1%	i	-7%	2%
CN(C(=O)c1ccco1)c1nc(CC(=O)Nc2ccccc2)cs1	i	30%	i	2%	-4%
CCCC(=O)Nc1ccc2oc(-c3ccc(OC)c(Br)c3)nc2c1	2.6µM*	18µM*	i	u	u
O=S(=O)(NCCOCC(F)(F)C(F)F)c1ccc2oc3ccccc3c2c1	i	21%	i	-4%	u
CC1CCN(C(=O)C2CCN(S(=O)(=O)c3cc(Cl)ccc3Cl)CC2)CC1	u	-6%	i	u	8%
Cn1c(N2CCN(S(=O)(=O)c3ccc(Cl)cc3)CC2)nc2ccccc21	16µM*	-2%	i	u	-11%
Cc1nn(-c2ccccc2)c(C)c1NC(=O)COc1ccccc1C#N	i	x	i	x	x
COc1ccc(C)c(-n2c(=O)n(Cc3ccccc3)c(=O)c3[nH]cnc32)c1	i	1%	i	-4%	-25%
Cc1sc2nc(SCC(=O)c3cccs3)n(Cc3ccco3)c(=O)c2c1C	i	21%	i	-7%	3%
O=C(Nc1cc(=O)c2ccccc2o1)N1CCCCC1	12µM*	u	i	15µM*	15%
Cc1ccc(-c2nc3ccccc3o2)cc1NC(=S)NC(=O)/C=C/c1ccco1	u	7.3µM*	13µM*	u	8.2µM*
O=C1C(c2ccncc2)N(CCC2=CCCCC2)C(=O)CN1C1CCCCC1 (centres undefined)	11µM*	-9%	i	-7%	14%
CC(=O)N1c2ccc(S(=O)(=O)NCC3CCC(C(=O)Nc4cc(C)ccn4)CC3)cc2CC1C (centres undefined)	i	16%	23µM*	-29%	u
CN(Cc1ccccc1)C(=O)CSc1nnc(-c2ccco2)n1-c1ccccc1	3.7µM*	2%	i	0%	-5%
COc1ccc(NS(=O)(=O)c2ccc(NC(=O)Cc3cccs3)cc2)cc1	i	6%	i	-12%	9%
Cc1cc(C(=O)COC(=O)c2ccc(O)cc2)c(C)n1CC1CCCO1 (centres undefined)	u	2%	i	u	0%
O=S(=O)(Nc1ncnc2scc(-c3ccc(F)cc3)c12)c1cc(F)ccc1F	18µM*	u	u	-12%	u
COc1cc(/C=N/Nc2ccc(F)cc2F)cc(OC)c1O	i	16µM*	i	u	0%
COc1ccc(-c2c(C)nn3c(N)c(C#N)cnc23)cc1OC	9.2µM*	-1%	i	-15%	-5%
Cc1csc(N/N=C/c2ccccn2)n1	u	u	u	u	3.7µM*
c1ccc(C2=Nn3c(nnc3-c3ccncc3)SC2)cc1	i	8%	i	8.2µM*	u
Cc1nn(-c2ccccc2)c2sc(C(=O)N3CCc4ccccc4C3)cc12	18µM*	-4%	i	u	0%
CCN(CC)c1ccc(C=Nc2cc(C)ccc2C)c(O)c1	23µM*	2%	u	u	u
CCOC(=O)C1=C(C)Nc2ccc(C)cc2S1	i	10%	i	11%	3%
CC(C)(C)NCC(O)CON=C1c2ccccc2-c2ccccc21 (centres undefined)	u	u	u	-13%	u
CCc1ccc2c(c1)C1(SC(NC(C)=O)=NN1C(C)=O)C(=O)N2C(C)C (centres undefined)	i	1%	i	10%	-1%
Cc1[nH]c2ccc(C(=O)Nc3ccncc3)cc2c1C	i	12%	i	12µM*	20%
COC(=O)[C@]12CCCCC=C1N(CCc1ccc(OC)c(OC)c1)C(=O)[C@H](CC(=O)NCc1cccc(C(F)(F)F)c1)C2	15µM*	x	u	x	x
Cc1ccc(-n2nc3ccc(NC(=S)NC(=O)/C=C/c4ccco4)cc3n2)cc1	i	-1%	i	u	-7%
CC(C)NC(=O)COC(=O)c1ccc(O)cc1	i	-4%	i	-1%	-3%
